Bioassay records deposited in PubChem by several laboratories.
SKKanGAS inh = blocks kanamycin growth of S. pyogenes SKKanGAS strain; inhibition, % at 7.5 µM; BacTiter-Glo, 6 h; AID 1662; actives 1.3% (n = 300,000);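 active means mean replicate score, as percent of positive control median, at least 50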;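 further: strain carries kanamycin resistance gene driven by streptokinase promoter and grows in 40 µg/ml kanamycin; loss of luminescence reflects streptokinase promoter inhibition or plain growth inhibition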
PfHsp90 yeast 2 = reduces growth (ATP signal) of yeast expressing P. falciparum Hsp90; S. cerevisiae expressing PfHsp90, BacTiter-Glo ATP, 48 h; yeast lacking PDR1 and PDR3 efflux regulators; inhibition, % at 9.4 µM; actives 0.32% (n = 310,000); AID 504621;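 active means every replicate shows inhibition above about 80%, whatever the replicate mean, limit read from the data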
TIM10 inh = inhibits growth of TIM10 yeast strain; AID 463195; inhibition, % at 10 µM; actives 1.4% (n = 330,000); S. cerevisiae TIM10 strain growth, BacTiter-Glo luminescence, 24 h;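 active means inhibition of 40% or more at the single tested concentration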;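 further: wild-type TIM10 isogenic control strain grown at permissive 25 °C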
tim10-1 inh = growth inhibitors of tim10-1 mutant yeast. S. cerevisiae tim10-1 ts strain growth, BacTiter-Glo, 24 h. inhibition, % at 20 µM. actives 2.2% (n = 330,000). AID 463190;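 active means inhibition of at least 40%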;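 further: mutant grown at 25 °C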
V-ATPase pHluor = yeast V-ATPase proton transport regulation by pHLuorin | S. cerevisiae, pHLuorin cytosolic pH fluorescence | response, % at 10 µM | actives 0.37% (n = 350,000) | AID 504577; in the data active means response mostly above about 7.3%, no sharp cut-off; inactive means mostly below about 5.4%; further: actives read high
tim23-1 inh = growth inhibitors of tim23-1 mutant yeast; actives 1.3% (n = 330,000); inhibition, % at 20 µM; S. cerevisiae tim23-1 growth, BacTiter-Glo luminescence, 24 h;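 active means growth inhibition of the mutant yeast at or above 50%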;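 further: temperature-sensitive mutant grown at 25 °C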
TIM10 conf = TIM10 yeast growth inhibition, confirmed; shares compounds with TIM10 inh; S. cerevisiae tim10 strain growth, BacTiter-Glo luminescence, 24 h; inhibition, % at 10 µM; actives 63% (n = 4,600); AID 463215;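 active means inhibition of yeast growth at or above a set limit in either of two replicates at 10 µM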; further: this counterscreen used the strain with wild-type TIM10
Of the large screens only hits and unclear results are named; the others gave an inactive call (follow-up assays come after a bar, where shown). The list is not random: actives were taken first. Their share in the collection is about 4.6%.

Cc1cc(NC(=O)CSC2=NS(=O)(=O)c3ccccc3N2)no1	none
COC(=O)c1cccc(NC(=S)Nc2ccc(Cl)c(Cl)c2)c1	TIM10 inh 57.4 | TIM10 conf 34.2
Cc1cc(N(C)C)cc(C)c1N=Nc1cc[n+]([O-])cc1	none (no result: SKKanGAS inh, PfHsp90 yeast 2, TIM10 inh, tim10-1 inh, tim23-1 inh)
NC(=O)NC(=O)C(c1ccccc1)N1CCN(S(=O)(=O)Cc2ccccc2)CC1 (stereo not drawn)	none (no result: SKKanGAS inh)
O=C(CCN1C(=O)/C(=C\c2ccccc2F)SC1=S)N1CCCCC1	TIM10 inh 42.2 | TIM10 conf inactive
O=C(Nc1ccc(Oc2ccc3ccccc3c2)cc1)c1ccco1	TIM10 inh 43.2 | TIM10 conf 35.5
Cc1ccc(S(=O)(=O)n2nc(OC(=O)c3ccccc3F)cc2N)cc1	TIM10 inh 45.8 | TIM10 conf 48.1
CS(=O)(=O)c1sc(C#N)c2c1C(=O)CC(c1ccccc1)C2 (stereo not drawn)	TIM10 inh 42.4 | TIM10 conf 42.3
O=C(NC(=S)NNC(=O)c1cnccn1)c1ccc(Cl)cc1	none
COc1ccc(NC(=S)NCCC(c2ccccc2)c2ccccc2)c(OC)c1	TIM10 inh 45.3 | TIM10 conf 30.9
O=C(Nc1ncn[nH]1)c1ccc([N+](=O)[O-])cc1[N+](=O)[O-]	TIM10 inh 42.6 (no result: PfHsp90 yeast 2) | TIM10 conf inactive
Cc1c(Cl)cccc1NC(=S)NCCC(c1ccccc1)c1ccccc1	SKKanGAS inh 79.2, TIM10 inh 49.7 | TIM10 conf inactive
CCOc1ccc(OCCC(=O)OCC(=O)N2CCN(S(=O)(=O)c3ccc(Cl)cc3)CC2)cc1	none
CSc1nc2nccc(-c3ccc(Cl)cc3)n2n1	none
COc1ccc2c(c1)c(=O)oc1c(C)c(OCc3cc(C(=O)O)oc3C)ccc12	none
CC(NC(=O)/C(C#N)=C/c1ccc(Cl)c([N+](=O)[O-])c1)c1ccccc1 (stereo not drawn)	TIM10 inh 63.3 (no result: PfHsp90 yeast 2, V-ATPase pHluor) | TIM10 conf 57.4
FC(F)Oc1ccc(NC(=S)NC23CC4CC(CC(C4)C2)C3)cc1	TIM10 inh 52.3 | TIM10 conf 34.8
COc1ccc(/C=N/NC(=S)NCC2CCCO2)cc1 (stereo not drawn)	TIM10 inh 44.4 | TIM10 conf inactive
Cc1[nH]c(=O)[nH]c(=O)c1S(=O)(=O)Nc1cccc([N+](=O)[O-])c1C	none
O=C(Nc1cccc2ccccc12)c1cn(-c2ccccc2)nc1-c1cccs1	none
Cc1nn(-c2ccc(N3CCOCC3)nn2)c(C)c1CCC(=O)NCc1ccccc1F	none
Cc1ccc(NC(=S)NNC(=S)Nc2cccc(C(F)(F)F)c2)cc1	SKKanGAS inh 87.8, TIM10 inh 53.0 | TIM10 conf 48.4
CCOc1ccc(S(=O)(=O)N2CCC(C(=O)NCCN3CCOCC3)CC2)cc1C	none
COc1ccccc1/C=C/C(=O)NC(=S)NCC1CCCO1 (stereo not drawn)	TIM10 inh 41.8 | TIM10 conf 34.8
O=c1c2ccccc2sc2nc(C3CCCCC3)n(Cc3ccco3)c(=O)c12	none (no result: TIM10 inh, tim10-1 inh, tim23-1 inh)
N/C(=N/O)c1nc(N2CCCC2)nc(N(c2ccccc2)c2ccccc2)n1	TIM10 inh 53.3 | TIM10 conf 36.5
CCOC(=O)C1=C(C)NC(C)=C(C(=O)OC)C1c1cccc([N+](=O)[O-])c1 (stereo not drawn)	none
Cc1nc2sc(C(c3ccccc3)N3CCOCC3)c(O)n2n1 (stereo not drawn)	none
O=C(Nc1cc2c(cc1Cl)-c1ccc([N+](=O)[O-])cc1C2=NO)C(F)(F)F	none (no result: SKKanGAS inh, TIM10 inh, tim10-1 inh, tim23-1 inh)
COc1cc(C(=O)Nc2ccc(Cl)c([N+](=O)[O-])c2)cc(OC)c1OC	none
COc1ccc(S(=O)(=O)n2nc(OC(=O)c3ccccc3)cc2N)cc1	TIM10 inh 49.5 | TIM10 conf inactive
CCN1C(=O)N/C(=C/c2cc(C)n(Cc3ccccc3)c2C)C1=O	TIM10 inh 95.3 | TIM10 conf inactive
O=C(N/N=C/c1ccc(Br)o1)c1ccc2c(c1)OCCO2	TIM10 inh 55.5 | TIM10 conf 62.8
CCn1nc(C)c(/C=N/NC(=S)Nc2ccc(Cl)cc2Cl)c1C	TIM10 inh 42.3 | TIM10 conf inactive
CC(C)Oc1ccc(S(=O)(=O)N2CCOCC2)cc1NC(=O)c1ccc(Cl)c(S(=O)(=O)N2CCOCC2)c1	none (no result: SKKanGAS inh, PfHsp90 yeast 2, TIM10 inh, tim10-1 inh, tim23-1 inh)
CCCCCn1c(=O)[nH]c2cc(C(=O)NCCCN3CCCCC3CC)ccc2c1=O (stereo not drawn)	none
OCC[C@H]1C[C@@H](O)[C@H](O)[C@]2(OCc3ccccc32)O1	none (no result: SKKanGAS inh)
